# HCV NS3h FP – blocks HCV NS3 helicase binding to DNA; NS3h Cy5-dT15 DNA binding, fluorescence polarization; inhibition, % at 100 µM; 1.6% of 16,000 active;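 active = inhibition above the average over every tested compound plus 3 SD, cut at about 40% in these data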
# Cy5 interf NS3h – Cy5 fluorescence interference, HCV helicase counter-screen. Cy5-dT15 DNA with NS3h; actives lie on both sides; signal over control mean, under 1 quenches. fluorescence interference ratio at 100 µM. 6% of 16,000 active;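 active = compound fluorescence over control fluorescence at most 0.8, a quencher, or at least a set upper limit, an enhancer; inactive = ratio between 0.8 and the set upper limit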
# NS3h confirm – confirmation of hepatitis C virus NS3 helicase inhibitors; shares compounds with HCV NS3h FP; NS3h binding to Cy5-dT15 DNA, fluorescence polarization; inhibition, % at 100 µM; 20% of 240 active;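 active = percent inhibition of 50% or more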
# SSB FP counter – counter-screen for HCV NS3 helicase inhibitors: E. coli SSB binding | E. coli SSB binding Cy5-dT15, fluorescence polarization | shares compounds with HCV NS3h FP | AID 720486 | 40% of 240 active | inhibition, % at 100 µM;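 active = inhibition of at least 50%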;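 note: displacers lower Cy5 polarization so higher inhibition means more SSB displaced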
# Target sequence (P0AGE0 whole entry, looked up): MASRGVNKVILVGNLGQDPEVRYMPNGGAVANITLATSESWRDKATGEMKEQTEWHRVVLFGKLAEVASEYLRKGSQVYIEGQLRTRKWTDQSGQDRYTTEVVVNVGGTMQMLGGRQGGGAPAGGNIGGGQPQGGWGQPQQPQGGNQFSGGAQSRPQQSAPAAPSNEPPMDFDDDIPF
# Cy5 SSB interf – counter-screen for HCV NS3 helicase inhibitors: fluorescence interference; fluorescence interference ratio at 100 µM; Cy5-dT15/E. coli SSB fluorescence interference; actives lie on both sides; shares compounds with HCV NS3h FP; AID 720487; 8% of 240 active;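 active = fluorescence interference ratio at or above 1.2, signal boosting, or at or below 0.8, signal quenching; inactive = ratio between 0.8 and 1.2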
# Cy5 fluor confirm – Cy5 fluorescence interference, confirmation counter-screen; Cy5-dT15 DNA/NS3h fluorescence interference counterscreen; 44% of 240 active; shares compounds with HCV NS3h FP; fluorescence interference ratio at 100 µM, hits read low; AID 720489;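 active = fluorescence interference ratio at or below 0.8 quencher or at or above a set limitenhancer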
# Numbers stand for hits; – = inactive. This is a sample that favours compounds with a hit; in the whole collection about 6.8% have one here.
SMILES,HCV NS3h FP,Cy5 interf NS3h,others
Cc1ccc(N2C(=O)CC(=O)NC2=S)cc1,–,–,
COc1ccc(N2C(=O)/C(=C/c3ccc(-c4cc(C(=O)O)ccc4Cl)o3)C(=O)NC2=S)cc1,–,–,NS3h confirm=–;SSB FP counter=67.2;Cy5 SSB interf=–;Cy5 fluor confirm=0.805
CC(C)Oc1ccccc1C=C1C(=O)NC(=O)NC1=O,42.4,–,NS3h confirm=–;SSB FP counter=–;Cy5 SSB interf=–;Cy5 fluor confirm=–
Cc1cc(OCC(=O)c2ccccc2)c2c3c(c(=O)oc2c1)CCC3,–,–,
Cc1ccc(C(=O)Nc2ccc(N/C(N)=N\[N+](=O)[O-])cc2)cc1,–,–,
O=[N+]([O-])c1ccc(N2CCOCC2)c(F)c1Br,–,–,
Cc1cccc(N2C(=O)/C(=C/c3ccc(OCc4cccc(C(=O)O)c4)cc3)C(=O)NC2=S)c1,–,–,
CN(C)C(=O)C(c1ccccc1)c1ccccc1,–,–,
COc1cccc(CN2CCN(C(=O)Cc3ccccc3)CC2)c1OC,–,–,
CC(=O)c1ccc(OC(=O)Cc2ccccc2)cc1,–,–,
Cc1cc(C=C2C(=O)NC(=O)NC2=O)c(C)n1-c1ccc(N(C)C)cc1,–,–,
O=C(CNC(=O)OCc1ccccc1)NCC(=O)Nc1ccc(Br)cc1C(=O)c1ccccc1,–,–,
CCc1ccc(N2C(=O)NC(=O)/C(=C/C=C/c3ccco3)C2=O)cc1,41.8,–,
O=C1NC(=S)NC(=O)C1=Cc1ccc(OCc2cccc3ccccc23)cc1,52.6,–,NS3h confirm=–;SSB FP counter=66.0;Cy5 SSB interf=–;Cy5 fluor confirm=–
COc1ccc(C=C(C#N)C#N)cc1OC,–,–,
Cc1cc(OCC(=O)c2ccc(Cl)cc2)c2c3c(c(=O)oc2c1)CCC3,–,–,
O=C1NC(=O)N(c2ccccc2F)C(=O)/C1=C/c1ccc(-c2cc(C(=O)O)ccc2Cl)o1,–,–,NS3h confirm=92.2;SSB FP counter=–;Cy5 SSB interf=–;Cy5 fluor confirm=–
Cc1cc(C=C2C(=O)NC(=S)NC2=O)c(C)n1-c1ccccc1,–,–,
C=CCN1C(=O)NC(=O)C(=Cc2cccn2C)C1=O,–,–,
O=[N+]([O-])c1ccc(N2CCNCC2)cc1NCCOc1ccccc1,–,0.702,
CSc1ccc(CN2CCN(Cc3cc(Br)ccc3O)CC2)cc1,–,–,
O=[N+]([O-])c1ccc(N2CCNCC2)cc1NCCc1ccccc1,–,0.78,
Cc1cc(C)cc(-n2c(C)cc(C=C3C(=O)NC(=O)NC3=O)c2C)c1,–,–,
CN1C(=O)C(=Cc2ccc(-c3cccc(C(=O)O)c3)o2)C(=O)N(C)C1=O,–,–,
O=C1NC(=S)N(c2ccc(Br)cc2)C(=O)/C1=C/c1ccc(-c2ccc(C(=O)O)cc2)o1,–,–,
SMILES,HCV NS3h FP,Cy5 interf NS3h,others
COc1ccc(O)c(CN2CCN(Cc3ccc(F)cc3)CC2)c1,63.6,1.2,NS3h confirm=–;SSB FP counter=–;Cy5 SSB interf=–;Cy5 fluor confirm=–
O=C1NC(=S)N(c2ccccc2)C(=O)/C1=C/c1ccco1,94,–,NS3h confirm=63;SSB FP counter=100;Cy5 SSB interf=–;Cy5 fluor confirm=0.71
Cc1c(C=O)c2ccccc2n1Cc1ccc(Cl)cc1,–,–,
Cc1ccc(C=C2C(=O)NC(=S)N(c3ccccc3F)C2=O)s1,42.4,–,
CCOP(=S)(OCC)SCC(=O)NC(C)(CC)C(=O)O (centres undefined),–,–,
COc1cc(C=C2C(=O)N(C)C(=O)N(C)C2=O)ccc1OCCOc1ccccc1,–,–,
O=Cc1cn(Cc2c(Cl)cccc2Cl)c2ccccc12,–,–,
COC(=O)N1[C@H](c2ccccc2)[C@@H]1c1ccccc1,–,0.677,
COc1ccc(C2c3c(c4ccccc4oc3=O)Oc3c2c(=O)oc2ccccc32)cc1COc1ccccn1,–,–,
O=C1NC(=O)C(=Cc2ccc(O)c(O)c2)C(=O)N1,–,–,
O=C1NC(=O)N(c2ccc(Cl)cc2)C(=O)/C1=C\c1cc(Br)cc(Cl)c1O,–,–,

# Screens: PubChem, Milwaukee Institute for Drug Discovery
